# Source: article PMC5540273 (PLoS ONE, 2017)
# Experiments:
# Conditions in all cases: concentration: 1 μM, replicates: in singlicate; n = 1
# ACVR2B = tested on: ACVR2B
# ACVRL1 = tested on: ACVRL1
# ADCK3 = tested on: T1, ADCK3
# T1 construct: gene CABC1
# ADCK4 = tested on: ADCK4
# AKT1 = tested on: AKT1
# AKT2 = tested on: AKT2
# AKT3 = tested on: AKT3
# ALK = tested on: ALK
# AMPK-alpha1 = tested on: T2, AMPK-alpha1
# T2 construct: gene PRKAA1
# AMPK-alpha2 = tested on: T3, AMPK-alpha2
# T3 construct: gene PRKAA2
# 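Also: KINOMEscan kinase panel screen.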
SMILES,%Inh (ACVR2B) [%],%Inh (ACVRL1) [%],%Inh (ADCK3) [%],%Inh (ADCK4) [%],%Inh (AKT1) [%],%Inh (AKT2) [%],%Inh (AKT3) [%],%Inh (ALK) [%],%Inh (AMPK-alpha1) [%],%Inh (AMPK-alpha2) [%]
CC(C)(C)c1ccc(C(=O)Nc2cn3cc(Cl)ccc3n2)cc1,9,0,5,0,5,0,0,3,0,16
O=C1NC(=O)C(N2CCc3ccccc32)=C1c1ccccc1Cl [SB-373598],33,13,17,16,0,19,25,4,17,22
CS(=O)(=O)c1ccc(-c2nc3n(c2-c2ccncc2)CCC3)cc1 [SKF-105942],0,0,11,58,0,100,0,28,24,0
Cl.NC(=O)c1cccc(Nc2nccc(Nc3ccc(Oc4cccc(Cl)c4)c(Cl)c3)n2)c1 [GW659008],14,0,5,32,0,8,0,24,42,33
Cn1ccc2ncnc(Oc3ccc(NC(=O)Nc4ccccc4)cc3)c21,0,0,12,5,13,0,0,0,0,2
Cc1c(O)cccc1Nc1ccnc2ccc(C(F)(F)F)cc12.Cl [GW466413],85,43,0,81,0,0,1,25,12,16
Cc1ccc(NC(=O)Nc2cc(C(C)(C)C)nn2-c2ccccc2)cc1 [GSK1014915],5,5,25,25,0,14,20,28,0,11
COc1cc2ncnc(Nc3ccc4nc(-c5ccccc5)[nH]c4c3)c2cc1OC.Cl [GW282450],0,0,10,16,0,0,0,0,0,0
COc1cccc(NC(=O)NC2CCN(c3ccnc(Nc4ccc(F)cc4)n3)C2)c1 (centres unmarked) [GSK1379721],4,0,1,22,0,0,0,24,0,0
Cn1ccc2ncnc(Oc3ccc(Nc4nc5ccccc5[nH]4)cc3)c21,0,0,0,0,0,16,0,0,7,0
Cl.O=C(Nc1cccc(-c2nn3ncccc3c2-c2ccnc(Nc3cccnc3)n2)c1)c1c(F)cccc1F [GSK312879],0,2,27,2,0,19,10,24,0,12
COc1ccc(CNC(=O)NC2CCN(c3ccnc(Nc4cc(OC)c(OC)c(OC)c4)n3)C2)cc1 (centres unmarked) [GSK1379748],0,0,24,76,0,0,0,27,10,0
Cn1cncc1-c1ccc2ncnc(Nc3ccc(OCc4ccccc4)cc3)c2c1 [GW320571],16,23,27,15,0,20,10,21,35,20
COc1ccc(Nc2nccc(NCCNC(=O)Nc3ccccc3F)n2)cc1 [GSK1379901],0,0,15,25,0,0,0,48,0,0
Cc1cccc(-c2nc(Nc3ccc4[nH]ncc4c3)c3ccccc3n2)n1 [GW857175],0,0,0,0,29,55,0,19,0,2
Cc1cccc(-c2nc(-c3ccc(S(C)(=O)=O)cc3)sc2-c2ccnc(NCCc3ccccc3)c2)c1,3,0,0,12,14,6,12,0,0,17
Fc1cc(Cl)ccc1Nc1ccnc2cc(I)ccc12 [GW551191],85,5,0,23,0,18,58,29,0,0
Cc1cccc(-c2nc(Nc3ccncc3)c3ccccc3n2)n1 [GW855857],36,65,27,0,20,0,0,0,0,12

SMILES,%Inh (ACVR2B) [%],%Inh (ACVRL1) [%],%Inh (ADCK3) [%],%Inh (ADCK4) [%],%Inh (AKT1) [%],%Inh (AKT2) [%],%Inh (AKT3) [%],%Inh (ALK) [%],%Inh (AMPK-alpha1) [%],%Inh (AMPK-alpha2) [%]
O=C(Nc1n[nH]c2nc(-c3nccs3)c(Br)cc12)C1CCCC1 [SB-742609],11,0,0,14,0,10,1,26,0,18
Cl.c1ccc(-c2n[nH]cc2-c2ccnc(-c3ccc(CN4CCOCC4)cc3)c2)nc1 [GW776245],9,0,34,0,17,0,0,0,0,14
Cc1csc(-c2nc(Nc3ccncc3)c3ccccc3n2)n1 [GW869640],4,7,14,0,0,3,15,43,12,11
Cc1c(Cn2ccn3c(=O)cc(N4CCOCC4)nc23)cccc1C(F)(F)F [GSK2289044],0,0,32,0,0,19,86,5,23,17
O=C(O)COc1ncnc2cc(-c3ccc4[nH]ncc4c3)sc12,0,6,0,0,0,22,17,0,13,18
O=C(Nc1ccccc1)Nc1cccc(Oc2ccc3nccn3n2)c1,6,0,5,18,32,0,20,17,11,0
CCn1c(-c2ccccn2)nc2cnccc21 [SB-736398],0,0,56,6,0,19,0,34,5,10
CN(C)CCN(C)C(=O)c1cc(-c2ccncc2)c(-c2ccc(Cl)c(O)c2)o1.Cl.Cl [SB-710397],9,0,11,45,0,0,0,29,0,0
Fc1cccc(COc2nnc(-c3ccc4c(c3)CCO4)o2)c1,100,0,0,0,0,20,11,7,6,0
C[C@@H]1CCCCN1c1cc(-c2ccc3c(N)n[nH]c3c2)nc(N)n1 [GSK2258759],0,0,14,20,0,0,0,0,0,0
Cc1cc(N2Cc3ccccc3C2)nc(Nc2ccc(S(=O)(=O)N3CCOCC3)cc2)n1.Cl [GSK1669917],0,0,7,8,96.3,0,0,5,0,16
NC(=O)c1nnc2ccccc2c1N,24,0,81,1,7,0,0,24,25,6
CC1=C(C(=O)Nc2cc3cn[nH]c3cc2F)C(c2ccc(C(F)(F)F)cc2)CC(=O)N1 (centres unmarked) [GSK429286],0,0,11,11,0,20,0,29,23,19
Cc1cc(-c2ccc3c(c2)CC[C@@H](N[C@@H](C)c2ccccc2)C3)cnc1N.Cl [GW412617],0,37,41,1,0,27,14,52,2,20
CCCc1ccc(S(=O)(=O)NC2CCN(c3ccnc(Nc4ccc(F)cc4)n3)C2)cc1 (centres unmarked) [GSK1379715],0,0,14,34,0,100,0,32,6,0
Cl.Oc1ccc(-c2nc(-c3ccccc3)[nH]c2-c2ccncc2)cc1 [SB-428218],13,0,5,82,0,18,0,44,0,0
Clc1cc(Cl)cc(Nc2ccnc(Nc3cc(Cl)cc(Cl)c3)n2)c1 [GSK175726],39,43,31,3,0,0,0,18,18,0
